Screening data (PubChem BioAssay)
tim23-1 inh: growth inhibitors of tim23-1 mutant yeast, primary screen, luminescence, uHTS | inhibition, % at 20 µM | hit rate 1.3% among 330,000 | S. cerevisiae tim23-1 growth, BacTiter-Glo luminescence, 24 h;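 active means growth inhibition of the mutant yeast at or above 50%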;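 further: temperature-sensitive mutant grown at 25 °C; plate controls were DMSO-treated mutant yeast for no effect and medium wells lacking yeast for full effect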
tim10-1 inh: growth inhibitors of tim10-1 mutant yeast, primary screen, luminescence, uHTS; S. cerevisiae tim10-1 ts strain growth, BacTiter-Glo, 24 h; inhibition, % at 20 µM; hit rate 2.2% among 330,000; AID 463190, 2010;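 active means inhibition of at least 40%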;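 further: mutant grown at 25 °C; 0% = DMSO wells with yeast and 100% = wells holding no yeast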
PfHsp90 set2: growth inhibition of PfHsp90-expressing yeast, primary screen, antimalarial PfHsp90 inhibitor project, S. cerevisiae, BacTiter-Glo luminescence, single point, set 2; inhibition, % at 9.4 µM; BacTiter-Glo ATP, 48 h; yeast lacking PDR1 and PDR3 efflux regulators; hit rate 0.32% among 310,000;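 active means every replicate shows inhibition above about 80%, whatever the replicate mean, limit read from the data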;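 further: 0% = DMSO neutral controls and 100% = 20 µM radicicol positive controls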
TIM10 inh: growth inhibitors of isogenic TIM10 control yeast, primary screen, counter-screen for tim10-1 yeast inhibitor project, luminescence, uHTS | S. cerevisiae TIM10 strain growth, BacTiter-Glo luminescence, 24 h | inhibition, % at 10 µM | hit rate 1.4% among 330,000 | AID 463195, 2010;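 active means inhibition of 40% or more at the single tested concentration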;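 further: wild-type TIM10 isogenic control strain grown at permissive 25 °C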
NALP3 yeast inh: NALP3 inflammasome inhibitors in reconstituted yeast, primary screen, luminescence, uHTS; Yeast reconstituted NLRP3/ASC/caspase-1, beta-gal luminescence, 24 h; inhibition, % at 10 µM; hit rate 0.39% among 330,000; AID 2825, 2010;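 active means inhibition of 50% or more; inactive means inhibition below 50%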;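 further: plate controls were induced DMSO wells for no effect and uninduced yeast grown without galactose for full effect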
NALP3 confirm: NALP3 inhibitors retested in yeast, confirmation, luminescence, single concentration; inhibition, % at 10 µM; hit rate 81% among 1,300; shares compounds with NALP3 yeast inh; yeast expressing human NALP3; in the data active means inhibition above about 48%
Casp1 ASC ctr: CASP1-PYCARD signaling inhibition in yeast, confirmatory test, counterassay for NLRP3 inhibitor program, one-dose | shares compounds with NALP3 yeast inh | yeast expressing Caspase-1-ASC, luminescence counter screen | hit rate 66% among 1,000 | inhibition, % at 10 µM
NALP3 yeast rt: NALP3 inhibitors in yeast, repeat test, confirmation, luminescence, single concentration, retest; AID 488794, 2010; inhibition, % at 10 µM; yeast expressing human NALP3, luminescence read-out; shares compounds with NALP3 yeast inh; hit rate 53% among 1,000
tim10-1 confirm: growth inhibitors of tim10-1 mutant yeast, confirmation, single concentration, luminescence, S. cerevisiae | shares compounds with tim10-1 inh | hit rate 56% among 7,400 | S. cerevisiae tim10-1 ts strain growth, BacTiter-Glo, 24 h | AID 463213, 2010 | inhibition, % at 20 µM;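 active means inhibition of yeast growth at or above a set limit in either of two repeat tests at 20 µM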;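 further: tim10-1 mutant grown at permissive 25 °C to find synthetic lethal compounds; 0% = DMSO yeast wells and 100% = medium wells without yeast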
tim10 confirm: growth inhibitors of wild-type TIM10 yeast, confirmation, counter-screen for tim10-1 synthetic lethality project, single concentration, luminescence, S. cerevisiae | S. cerevisiae tim10 strain growth, BacTiter-Glo luminescence, 24 h | shares compounds with TIM10 inh | inhibition, % at 10 µM | AID 463215, 2010 | hit rate 63% among 4,600;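 active means inhibition of yeast growth at or above a set limit in either of two replicates at 10 µM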;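 further: this counterscreen used the strain with wild-type TIM10; 0% = yeast with DMSO and 100% = medium wells lacking yeast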
tim23-1 conf: tim23-1 mutant yeast growth inhibitors, confirmation, luminescence, single concentration. shares compounds with tim23-1 inh. S. cerevisiae tim23-1 growth, BacTiter-Glo luminescence, 24 h. inhibition, % at 20 µM. hit rate 83% among 4,400;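 active means inhibition above about 39% in either of two replicate wells at 20 µM, limit read from the data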;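 further: temperature-sensitive tim23-1 mutant grown at 25 °C; 0% = DMSO wells with yeast and 100% = medium wells without yeast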
The depositor's hits bear a star; · = no result given; ! = a repeat was not active. A selection: hits, their analogues and other compounds. The true share with any hit is near 3.7%. Unless noted, no stated cut-off is given here; in the data, active means inhibition above about 50%; inactive means the rest.

SMILES | tim23-1 inh | tim10-1 inh | PfHsp90 set2 | TIM10 inh | NALP3 yeast inh | NALP3 confirm | Casp1 ASC ctr | NALP3 yeast rt | tim10 confirm | tim23-1 conf | others
Cn1nnc(NC(=S)NC(=O)c2cccc3c(Cl)cccc23)n1 | 52* | 49* | -36 | 11 | 54* | 64* | 74* | 46 | · | 39* | tim10-1 confirm=-2
N#C/C(=C\c1ccc(O)cc1)c1nc2ccccc2o1 | 54* | 33 | 10 | 36 | 71* | 77* | 85* | 80* | · | 61*
COCCn1c(-c2ccccc2)csc1=Nc1cccnc1 | 30 | 12 | -82 | 4 | 8 | · | · | · | · | ·
CCSc1nsc(NC(=O)Nc2cccc(F)c2)n1 | 78* | 61* | -5 | 69* | 50* | 78* | 47 | 85* | 60* | 84* | tim10-1 confirm=72*
O=C(Nc1ccc(F)c(Cl)c1)c1ccccc1 | 64* | 14 | 6 | 34 | 61* | 82* | 70* | 63* | · | 67*
CC(C)CCNC(=S)Nc1ccc([N+](=O)[O-])cc1 | 60* | 74* | 14 | 52* | 63* | -7 | · | · | -40 | 56* | tim10-1 confirm=67*
O=C(COC(=O)c1ccc([N+](=O)[O-])o1)c1ccccc1 | 27 | 26 | 14 | 5 | 14 | · | · | · | · | ·
CCOc1ccccc1NC(=O)/C=C/c1ccccc1[N+](=O)[O-] | 15 | 29 | -6 | 9 | 23 | · | · | · | · | ·
O=C(NC1CCCCC1)c1c(O)nc2sccn2c1=O | 67* | 15 | · | 5 | 58* | 74* | 34 | 42 | · | 47*
CC(Oc1cccc(Cl)c1)C(=O)Nc1nc(-c2ccccn2)cs1 (stereo not given) | 67* | 31 | -15 | 29 | 50* | 64* | 74* | 61* | · | 55*
Clc1ccc(-n2nnnc2Sc2ncnc3sccc23)cc1 | 70* | 43* | -45 | 2 | 64* | 74* | 94* | 76* | · | 50* | tim10-1 confirm=33*
C/C(=C\c1ccco1)C1C(C#N)=C(N)OC2=C1C(=O)CC(C)(C)C2 (stereo not given) | 14 | 20 | -28 | 11 | 11 | · | · | · | · | ·
CNc1nc(N)c([N+](=O)[O-])c(Nc2cccc(Cl)c2)n1 | 59* | 55* | · | 62* | 60* | 66* | · | · | 66* | 64* | tim10-1 confirm=49*
COc1ccc(NC2CCCN(C(=O)C3(C)CCCCC3)C2)cc1OC (stereo not given) | 14 | 23 | -12 | 4 | 15 | · | · | · | · | ·
O=C(Oc1c(Cl)cc(Cl)c2cccnc12)c1cccs1 | 56* | 44* | 99* | 64* | 61* | 70* | 83* | 81* | 57* | 62* | tim10-1 confirm=48*
CC(=O)Nc1ccc(NC(=O)c2ccc([N+](=O)[O-])cc2Cl)cc1 | -1 | -3 | -20 | 8 | -2 | · | · | · | · | ·
CC(=O)c1cccc(NC(=O)/C=C/c2ccc(S(=O)(=O)N3CCOCC3)cc2)c1 | 12 | 11 | -6 | 2 | 24 | · | · | · | · | ·
C[C@@H]1C(c2cccc(Cl)c2)=NN(c2ccccc2)[C@H]1C(=O)N1CCOC1=O | 29 | 10 | -16 | -1 | · | · | · | · | · | ·
O=C(Nc1ccc(-c2cn3ccccc3n2)cc1)c1cccs1 | 62* | -4 | 9 | 42* | 57* | 76* | 72* | 62* | 26 | 71*
CCc1sc(C(=O)Nc2nccs2)cc1C | 54* | 25 | -4 | 6 | 53* | 72* | 81* | 70* | · | 58*
Cc1c(NS(=O)(=O)c2ccc(NCCN3CCOCC3)c([N+](=O)[O-])c2)c(=O)n(-c2ccccc2)n1C | 21 | -5 | -8 | 15 | 14 | · | · | · | · | ·
O=C(CCN1N=C(c2ccccc2)CCC1=O)NCC1COc2ccccc2O1 (stereo not given) | 13 | 27 | -7 | -5 | 16 | · | · | · | · | ·
CCN(CC)C(=O)CSc1nnc(-c2ccccn2)n1Cc1ccccc1 | 18 | 14 | 2 | 20 | -3 | · | · | · | · | ·
O=C(Nc1ccc(NC(=O)c2cccs2)c(Cl)c1)c1cccs1 | 51* | 8 | 10 | 28 | 61* | 84* | 64* | 60* | · | 65*
COc1ccc(N2CCN(C(CNC(=O)C(C)C)c3ccc4c(c3)OCO4)CC2)cc1 (stereo not given) | 3 | 0 | -1 | 3 | 15 | · | · | · | · | ·
SMILES | tim23-1 inh | tim10-1 inh | PfHsp90 set2 | TIM10 inh | NALP3 yeast inh | NALP3 confirm | Casp1 ASC ctr | NALP3 yeast rt | tim10 confirm | tim23-1 conf | others
O=C(Oc1c(Cl)cc(Cl)c2cccnc12)c1ccco1 | 89* | 65* | 129* | 71* | 71* | 84* | · | · | 67* | 72* | tim10-1 confirm=48*
COc1ccc(C(C#N)Nc2ccccc2)cc1 (stereo not given) | -7 | 8 | · | 4 | -9 | · | · | · | · | ·
Cc1ccc2c(c1)cc(CN(Cc1cccnc1)C(=O)NCc1ccccc1)c1nnnn12 | 14 | 8 | 6 | 21 | 16 | · | · | · | · | ·
CNc1nc(SCc2ccccc2Cl)nc2c1CCCC2 | 54* | 42* | -20 | 46* | 98* | 99* | 98* | 98* | 45* | 60* | tim10-1 confirm=43*
Clc1cncc(Cl)c1N/N=C/c1ccncc1 | 54* | 0 | 2 | 18 | 65* | 30 | · | · | · | 25
COCc1ccc(C(=O)NC2CCCc3c2cnn3-c2cc(C)cc(C)c2)s1 (stereo not given) | 27 | 20 | 13 | 9 | 12 | · | · | · | · | ·
C=C[C@]1(C)C[C@@H](OC(=O)CSCCN(CC)CC)[C@]2(C)C(C)CC[C@]3(CCC(=O)[C@H]32)[C@@H](C)[C@@H]1O (stereo not given in full) | 34 | 46* | 21 | 42*! | 19 | · | · | · | 38* | · | tim10-1 confirm=40*!
CN(C)c1ccc(/C=C/c2ccc3ccccc3[n+]2C)cc1 | 75* | 85* | 54 | 81* | 52* | 33 | · | · | 9 | 76* | tim10-1 confirm=81*
CN(C)CCCN(C(=O)c1cc(-c2cccs2)nc2ccccc12)c1nc2ccc(F)cc2s1 | 13 | 32 | · | 49* | 52* | 65* | 50* | 46 | 32* | ·
Cc1ccccc1-c1nnc(SCC(=O)N(C)c2c(N)n(Cc3ccccc3)c(=O)[nH]c2=O)n1C | -23 | -11 | 2 | -4 | 5 | · | · | · | · | ·
O=C(NCCCO)C(=O)Nc1cc2c3c(c1)CCN3C(=O)CC2 | 0 | -22 | -36 | 3 | 6 | · | · | · | · | ·
